# Reference: PubChem BioAssay (EPA / NIEHS)
# Where a structure was tested more than once in an assay, its records may differ in their call. Calls of active or inactive are those of the source. Rule for the calls: active = hit-call score of the fitted dose curve at least 0.9, where 1 is the maximum; inactive = score below 0.9.
# Read-out: adenosine kinase (ADK) gene, ADK (gene 132)
# Test: LTEA_HepaRG_ADK: Life Technologies and Expression Analysis (LTEA) Assay for adenosine kinase (ADK) gene using HepaRG (AID 2283471)
# Settings: mRNA level, 48 h; actives raise or lower the signal
# Protocol: LTEA_HepaRG is a cell based, multiplexed-readout assay that uses HepaRG, a human liver cell line, with measurements taken at 48 hours after chemical dosing on a 96-well plate.LTEA_HepaRG_ADK is one of 102 assay component(s) measured in the LTEA HepaRG cell culture assay. It is a marker of Steatosis.Data from the assay component LTEA_HepaRG_ADK was analyzed into 1 endpoint. This assay endpoint, LTEA_HepaRG_ADK, was analyzed with bidirectional fitting relative to DMSO as the negative control and baseline of activity. Using a type of inducible reporter, measures of mRNA induction for gain or loss-of-signal activity can be used to understand regulation of transcription factor activity. To generalize the intended target to other relatable targets, this assay endpoint is annotated to the kinase intended target family, where the subfamily is steatosis.
# A total of 1060 chemcials from the ToxCast library were tested in eight-point concentration-response experiments. Cell culture and cytotoxicity assays were conducted at Thermo Fisher Scientific's Custom Services facility (Madison, WI). A single lot of human HepaRG cells (Thermo Fisher Scientific, Frederick, MD) was used for the cell culture experiments. 96-well format collagen type I coated plates of human HepaRG cells were prepared using established methods. Briefly, cryopreserved HepaRG cells were thawed, plated at a density of approximately 100,000 cells/well in HepaRG Thaw, Plate, and General Purpose media (HPRG770, Thermo Fisher Scientific), and incubated for 48 hours. 0.5% DMSO was selected as vehicle control to balance the requisite need of DMSO in HepaRG cultures to maintain differentiation (for example, baseline metabolism, proportions of hepatocytes vs. cholangiocytes), while enabling further hepatic receptor pathway activation (for example, PXR and CAR) in response to chemical exposure. 48 hours after plating, the culture medium was replaced with HepaRG Serum-Free Incudtion Media. Cells were exposed to each test chemical in duplicate and maintained in CO2 incubators for another 48 hours. Chemical plates were thawed to room temperature and 200x concentrations of treatment groups were prepared. 8-point conentration-reponse curves were made with the highest exposure at 100 uM, followed by half-log dilutions, all in 0.5% DMSO. Each test plate contained variouse controls, induction positive controls (1mM phenobarbital), cytotoxicity positive controls ([…] aflatoxin B1), vehicle controls (0.5% DMSO), and total lysis controls (0.5% DMSO). Cell morphology images were taken using an Essen IncuCyte FLR automated microscope, with six 96-well plates imaged in about 24 minutes. Images were captured and exported and JPEG files. Spent culture media was transfered to black-well plates for the LDH assay, and remaining media was sorted at -80 C for later use. Cells were treated with RLT buffer and frozen until shipped for gene expression analysis. Total RNA was isolated from the cell suspension in 75 uL of Buffer RLT (Qiagen, Germantown, MD 20874) by Quintiles/Expression Analysis (Durham, NC) using a custom isolation procedure. Total RNA from each plate well was transferred to a preamplification plate. Fluidigm's 96.96 Dynamic ArrayTM (Fluidigm, Amsterdam, the Netherlands) technology was used for gene expression analyses by quantitative reverse transcription polymerase chain reaction (qRT-PCR, performed by Quintiles/Expression Analysis, Durham, NC)89. Standard TaqManTM Assays (Applied Biosystems/ThermoFisher Scientific, Foster City, CA) were used to assess the expression of 93 genes selected based on their selectivity and sensitivity to important hepatic receptors known to be modulated by environmental chemicals; importance in human hepatocyte functionality; and hepatotoxicity. […]
SMILES,outcome,AC50
CNC(=S)S,inactive,
O=C(O)COc1nc(Cl)c(Cl)cc1Cl,inactive,
N#Cc1cc(Br)c(O)c(Br)c1,,6.14 µM (active)
N#Cc1nn(-c2c(Cl)cc(C(F)(F)F)cc2Cl)c(N)c1S(=O)C(F)(F)F (stereo not given),inactive,
CNC(=O)ON=CC(C)(C)SC,inactive,
Cc1cc(Cl)ccc1OCC(=O)O,inactive,
COC(=O)c1ccccc1C(=O)OC,inactive,
C=CC1(C)OC(=O)N(c2cc(Cl)cc(Cl)c2)C1=O (stereo not given),inactive,
COC(=O)N(OC)c1ccccc1COc1ccn(-c2ccc(Cl)cc2)n1,,77.8 µM (active)
COP(N)(=O)SC (stereo not given),inactive,
CCOc1cc(Oc2ccc(C(F)(F)F)cc2Cl)ccc1[N+](=O)[O-],inactive,
COC(=O)C(C)Oc1ccc(Oc2ccc(Cl)cc2Cl)cc1 (stereo not given),inactive,
CON(C)C(=O)Nc1ccc(Cl)c(Cl)c1,inactive,
CCCN(CCC)c1c([N+](=O)[O-])cc(S(N)(=O)=O)cc1[N+](=O)[O-],inactive,80.6 µM (active)
C=CCC1=C(C)C(OC(=O)C2C(C=C(C)C)C2(C)C)CC1=O (stereo not given),inactive,
COc1cnc(OC)n2nc(NS(=O)(=O)c3c(OCC(F)F)cccc3C(F)(F)F)nc12,inactive,
C=CCC1=C(C)[C@@H](OC(=O)[C@@H]2[C@@H](C=C(C)C)C2(C)C)CC1=O,inactive,
Oc1ccccc1-c1ccccc1,inactive,
CC(C)Oc1cc(-n2nc(C(C)(C)C)oc2=O)c(Cl)cc1Cl,inactive,
CCc1nn(C)c(C(=O)NCc2ccc(C(C)(C)C)cc2)c1Cl,,35.8 µM (active)

SMILES,outcome,AC50
N#CC(CCc1ccc(Cl)cc1)(Cn1cncn1)c1ccccc1 (stereo not given),inactive,
CCNc1nc(Cl)nc(NC(C)C)n1,inactive,
CCNc1nc(Cl)nc(NCC)n1,inactive,
COc1ccc(C(c2ccc(OC)cc2)C(Cl)(Cl)Cl)cc1,inactive,
CCOC(=O)C(Cl)Cc1cc(-n2nc(C)n(C(F)F)c2=O)c(F)cc1Cl (stereo not given),inactive,
CCOP(=S)(OCC)SCn1c(=O)oc2cc(Cl)ccc21,inactive,
Cc1c(F)c(F)c(COC(=O)C2C(/C=C(\Cl)C(F)(F)F)C2(C)C)c(F)c1F (stereo not given),inactive,
CC1COC(Cn2cncn2)(c2ccc(Oc3ccc(Cl)cc3)cc2Cl)O1 (stereo not given),inactive,
O=C(Nc1ccccc1)Nc1ccnc(Cl)c1,,78.2 µM (active)
CCCCNC(=O)n1c(NC(=O)OC)nc2ccccc21,inactive,
CCCC1COC(Cn2cncn2)(c2ccc(Cl)cc2Cl)O1 (stereo not given),inactive,
CC(C)C1(C)N=C(c2nc3ccccc3cc2C(=O)O)NC1=O (stereo not given),inactive,
Fc1ccc(Oc2ccnc3cc(Cl)cc(Cl)c23)cc1,inactive,
CN(C)C(=S)SSC(=S)N(C)C,inactive,
CC1=C(C(=O)Nc2ccccc2)SCCO1,inactive,
COC(=O)C=C(C)OP(=O)(OC)OC,inactive,
CS/C(C)=N/OC(=O)N(C)SN(C)C(=O)O/N=C(\C)SC,inactive,
CO/C=C(/C(=O)OC)c1ccccc1Oc1cc(Oc2ccccc2C#N)ncn1,inactive,
CC(Oc1ccc(Cl)cc1Cl)C(=O)O (stereo not given),inactive,
